IDH1 R132H inh = inhibitors of human mutant IDH1 R132H; Potency, µM (highest dose often 76.6 µM), without a hit: at the highest dose activity change, negative = inhibition, actives largely listed as inhibitors; AID 602179; IDH1-R132H enzyme, NADPH consumption, diaphorase/resazurin fluorescence; O75874; 390,000 compounds, 0.093% hits; note: % is set by controls: 0 for no effect and ±100 for the full control effect; nearly all actives have a fitted effect of over 65% in size
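IDH1-R132H (0.5 ug/mL) preincubated 30 min with compound, then NADPH (0.016 mM) and alpha-KG (2 mM) added; 80 min at RT, pH 7.5. Remaining NADPH coupled via diaphorase/resazurin to fluorescence (540/590 nm); concentration-response curves normalized to no-enzyme control.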
HTT cytoprotect = Huntington cell model cytoprotection by ATP luminescence; PC12 HTT-Q103 induced, cytoprotection, ATP luminescence, 40 h; Potency, µM (highest dose often 56.4 µM), for inactives: cytoprotection (ATP increase), hits mostly activators; 230,000 compounds, 0.14% hits; AID 1471; note: % of control where 0% means no effect; nearly all actives have a fitted effect of over 45% in size
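Cells were plated at 1500 per well in phenol red-free DMEM with 5% equine and 5% calf serum. Tebufenozide (100 nM final) and compounds were added, then ATPlite reagent, and luminescence was read.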
A-T KAP1 phos = potential ataxia-telangiectasia treatment | 320,000 compounds, 0.19% hits | AID 485349 | Potency, µM (titrated, usually from 57.5 µM), without a hit: at the highest dose activation, actives largely listed as activators | F2112 A-T fibroblasts, KAP-1 phosphorylation AlphaLISA; neocarzinostatin DNA damage 30 min before lysis; note: % of control where 0% means no effect; nearly all actives have a fitted effect of over 45% in size
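ATM-like activity read as KAP-1 phosphorylation via AlphaLISA donor/acceptor antibody pairs after lysis and 6 hr at 25C. Cells were ATM-null patient fibroblasts (F2112, hTERT), dosed 60 min, then exposed to the DSB inducer NCS for 30 min.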
HttQ103 aggreg = reduces HttQ103-GFP aggregates in PC12 cells; PC12 HttQ103-GFP aggregates, Acumen cytometry, 40 h; Potency, µM (series often up to 46.1 µM), for inactives: top-dose activity change, negative = inhibition, most hits filed as inhibitors; 220,000 compounds, 1.1% hits; AID 1688; note: % is set by controls: 0 for no effect and ±100 for the full control effect; nearly all actives have a fitted effect of over 60% in size
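Inducible Q103 Huntingtin exon 1–GFP PC12 line, 1500 cells/well in phenol red free DMEM with 5% equine and 5% calf serum. Tebufenozide 100 nM induced expression; compounds titrated; aggregates quantified by cytometry.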
NPSR antagonist = antagonists of human neuropeptide S receptor cAMP signaling; Q6W5P4; CHO-NPSR cells, cAMP TR-FRET, antagonist mode; Potency, µM (titrated, usually from 38.3 µM), for inactives: at the top dose activity change, negative = inhibition, most hits filed as inhibitors; 220,000 compounds, 1% hits; note: % is set by controls: 0 for no effect and ±100 for the full control effect; nearly all actives have a fitted effect of over 50% in size
Target sequence (Q6W5P4 whole entry, looked up): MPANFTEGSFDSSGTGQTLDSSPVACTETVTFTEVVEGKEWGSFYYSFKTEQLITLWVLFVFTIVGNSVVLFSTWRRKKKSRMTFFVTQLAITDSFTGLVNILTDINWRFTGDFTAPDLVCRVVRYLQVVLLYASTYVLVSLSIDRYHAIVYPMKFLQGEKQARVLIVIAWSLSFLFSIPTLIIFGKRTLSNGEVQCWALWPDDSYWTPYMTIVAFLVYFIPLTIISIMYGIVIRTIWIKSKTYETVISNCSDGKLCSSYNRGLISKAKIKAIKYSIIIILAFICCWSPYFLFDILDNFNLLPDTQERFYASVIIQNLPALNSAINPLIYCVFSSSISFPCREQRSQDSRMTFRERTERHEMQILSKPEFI
* marks the source's active call; other numbers are inactive results; u = inconclusive; x = no result given; [ ] = dose if it differs, or a comment. Rows were chosen to be rich in hits. Some 1.1% of all compounds tested hit in one or more screens of this group. Calls come from the whole dose curve; as a rule, active = well fitted curve in the direction sought with a large enough effect; inconclusive = small, poorly fitted or top-dose-only effect, or another doubt; inactive = no such curve, though single readings can be large; an effect the other way counts as inactive or inconclusive. Potency is the fitted concentration of half-maximal effect.

SMILES | IDH1 R132H inh | HTT cytoprotect | A-T KAP1 phos | HttQ103 aggreg | NPSR antagonist
COc1ccc(CNc2oc(/C=C/c3cc(OC)c(OC)c(OC)c3)nc2C#N)cc1 | -8% | x | x | x | x
CN(C)C=Nc1c(C(=O)c2ccccc2)sc2nccc(N(C)C)c12 | -5% | x | -5% | 6.3µM* | -7%
COC(=O)C1=CN(Cc2ccc(OC)cc2)C=C(C(=O)OC)C1c1cccs1 | -1% | -2%[10 µM] | 15% | -4%[9.22 µM] | u
CC(C)Oc1ccc(CNC(=O)C2CCN(C(=O)N3CCOc4ccc(Cl)cc43)CC2)cc1 | 0% | x | x | x | x
COc1ccc(C(=N/O)/C(=N/O)c2ccc(OC)cc2)cc1 | 1% | -14% | 4% | 10% | -8%[46.1 µM]
CCCCCc1ccc(OCCOCCn2c[n+](C)c3ccccc32)c(CCCCC)c1 | 6% | -85% | -5% | 11µM* | -54%
O=c1[nH]c(=O)n(-c2ccc(F)cc2)c2c1C(C(F)(F)F)(C(F)(F)F)N=C(c1ccc(F)cc1)N2 | 0% | 14%[10 µM] | 2% | 3.2µM* | -31%
CN1CCS/C1=C/C=C1/SC(=S)N(Cc2ccccc2)C1=O | 6% | -10%[10 µM] | -9% | 20% | 4%
N#CC(c1cccc(Cl)c1)c1ccc2c(C(F)(F)F)cc(C(F)(F)F)nc2n1 (configuration not stated) | 3% | -98% | x | 0.89µM* | 10µM*
CC1=C[C@@H](O)CC(C)(C)[C@@H]1/C=C/C(C)=C/C=C/C(C)=C/C=C/C=C(C)/C=C/C=C(C)/C=C/C1=C(C)C[C@H](O)CC1(C)C | x | -29% | x | 21% | x
Cn1c(=N)c(S(=O)(=O)c2ccccc2)cc2c(=O)n3ccccc3nc21 | 3% | -17% | -1% | 3.2µM* | -9%[46.1 µM]
Fc1ccc2[nH]c3c(N4CCN(c5ccccc5)CC4)ncnc3c2c1 | 9% | 30%[1.9 µM] | 1% | 22µM* | u
CC1CN(S(=O)(=O)c2ccc(C(=O)Nc3nnc(-c4ccco4)o3)cc2)CC(C)O1 (configuration not stated) | -10% | -76% | 2% | u | -28%
CCOC(=O)c1ccc(-c2c(C(=O)OCC)oc3cc(O)c(CC)cc3c2=O)o1 | 7% | -29%[0.074 µM] | -3% | 5.6µM* | u
COc1ccc(C(=O)c2c(C)c3ccccc3n2CC(O)CNC(C)C)cc1 (configuration not stated) | 18% | x | 3% | 22µM* | 1%
CCC(C)(C)n1nnnc1C(c1ccc2ncccc2c1)N1CCN(Cc2ccc3c(c2)OCO3)CC1 (configuration not stated) | -1% | 2% | 3% | 2% | 7.9µM*
CN(C)S(=O)(=O)Oc1cccc(C(=O)Nc2ccc(Cl)c(Cl)c2)c1 | 16% | -46% | 5% | 13µM* | -29%[46.1 µM]
COc1ccc(-c2nc(SCC(=O)c3ccc(OC)c(Br)c3)n[nH]2)cc1 | 13% | x | x | x | x
CC(NC(=O)CCl)c1ccc(Cl)c(Cl)c1 (configuration not stated) | 11% | -25% | -1% | 22µM* | 15%[46.1 µM]
CCOC(=O)c1sc(NC(=O)CSc2n[nH]c(-c3ccc(Cl)cc3Cl)n2)c(C#N)c1C | -12% | -66% | -4% | 13µM* | -14%[46.1 µM]
Nc1nc(SCc2ccc([N+](=O)[O-])cc2)c2ncn([C@@H]3O[C@@H](CO)[C@@H](O)[C@H]3O)c2n1 | x | -11%[1.9 µM] | x | x | x
O=C(COC(=O)c1cccc(Cl)c1Cl)NC1CCCC1 | 3% | x | 18µM* | x | x
CCn1nc(-c2ccccc2)c(-c2ccccc2)c(C(=O)Nc2ccccc2C(N)=O)c1=O | -12% | x | x | x | x
Cc1ccc(C)c(NC(=O)c2ccccc2NS(=O)(=O)c2cc([N+](=O)[O-])ccc2C)c1 | -11% | -52%[10 µM] | 5% | 2.8µM* | -36%
OCCCCCNc1ncnc2ccccc12 | 2% | 29%[10 µM] | 3% | 7.9µM* | 7%[46.1 µM]
COc1ccc(CCNC(=O)CCc2c(C)c3cc4c(C)coc4c(C)c3oc2=O)cc1OC | -10% | x | x | x | x
Cc1ccc(C[C@H](Cc2nc3ccccc3[nH]2)c2nc3ccccc3[nH]2)cc1 | x | -9% | x | x | x
CNc1oc(-c2ccccc2Cl)nc1P(=O)(c1ccccc1)c1ccccc1 | -8% | -6%[10 µM] | 13% | -12% | u
O=C(NCc1ccc(F)cc1)C1CCN(C(=O)c2ccc(-n3ccc4ccccc43)s2)CC1 | 15% | x | x | x | x

High-throughput results from PubChem BioAssay.
